Shown are actives, neighbours in structure and some others; about 3.6% of the full set was active somewhere.
HUVEC tox IL1B – HUVEC cytotoxicity counter-screen, IL-1B stimulated; cell count reduction, % at 2 µM; HUVEC cell count loss, Hoechst imaging; 0.41% of 94,000 active;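 active = cell count reduction more than 3 SD above the screen-wide mean, cut at about 70% in these data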
ERa coact inh – ER-alpha (human) coactivator binding inhibition; P03372; 1.7% of 86,000 active; TR-FRET ER-alpha LBD / SRC-1 peptide, estradiol-bound; AID 629; inhibition, % at 25.6 µM; in the data active = inhibition above about 50%
ERa SRC1 pot – ER-alpha (human) coactivator binding potentiation | 1.3% of 86,000 active | P03372 | coactivator binding (% of control), % at 25.6 µM | TR-FRET ERalpha-LBD/SRC-Cy5 coactivator binding, 2 h; 100 = basal binding, no effect | AID 639; in the data active = activity above about 200%;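 also: binding measured in presence of low estradiol as agonist stimulus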
NFkB transloc inh – blocks IL-1B driven NFkB nuclear translocation in HUVEC cells; inhibition, % at 2 µM; HUVEC IL-1B NFkB p65 nuclear translocation imaging; 0.43% of 94,000 active; AID 796;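 active = inhibition above about 30% together with a positive call from visual inspection of the well image, limit read from the data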;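 also: nuclear over cytoplasmic p65 intensity ratio measured by imaging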
NFkB transloc pot – enhances IL-1B driven NFkB nuclear translocation | HUVEC IL-1B NFkB p65 nuclear translocation imaging | activation, % at 2 µM | 0.3% of 94,000 active | AID 819;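 active = activation above 40%, about the mean plus 3 SD, also judged a hit on visual image review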;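 also: percent activation is computed from the nuclear over cytoplasmic p65 intensity ratio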
ERb SRC1 inh – ER-beta (human) coactivator binding inhibition; 1.3% of 86,000 active; Q92731; inhibition, % at 25.6 µM; TR-FRET ER-beta LBD / SRC1-Cy5 peptide binding; receptor agonist-loaded with 1 µM estradiol; AID 633;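 active = compounds whose percent inhibition of the receptor-coactivator binding signal exceeds about 50% in the single-dose screen, limit read from the data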
Target sequence (Q92731 whole entry, looked up, the tested form may be a part): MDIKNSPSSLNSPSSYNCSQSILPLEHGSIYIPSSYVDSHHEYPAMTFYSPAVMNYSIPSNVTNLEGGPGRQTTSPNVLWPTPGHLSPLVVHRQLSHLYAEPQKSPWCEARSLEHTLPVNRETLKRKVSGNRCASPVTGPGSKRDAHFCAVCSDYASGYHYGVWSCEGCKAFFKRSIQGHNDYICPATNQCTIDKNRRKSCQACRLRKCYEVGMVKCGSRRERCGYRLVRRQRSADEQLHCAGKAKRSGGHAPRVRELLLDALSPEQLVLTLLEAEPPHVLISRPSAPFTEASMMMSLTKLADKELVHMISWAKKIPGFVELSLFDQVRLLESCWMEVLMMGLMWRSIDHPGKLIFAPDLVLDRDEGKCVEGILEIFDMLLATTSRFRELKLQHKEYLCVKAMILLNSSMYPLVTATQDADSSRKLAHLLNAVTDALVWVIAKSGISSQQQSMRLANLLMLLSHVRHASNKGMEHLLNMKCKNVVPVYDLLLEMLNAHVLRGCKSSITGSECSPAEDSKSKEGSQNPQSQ
Each line names hits and unclear results; the compound was inactive in the other large screens; [ ] = dose if it differs, or a comment.

CCN(CC)S(=O)(=O)c1ccc(N=Nc2c(C)[nH]n(C(N)=S)c2=O)cc1	none
Cc1cc(NC(=O)c2cc(-c3cccc(Cl)c3)on2)no1	none
Cc1ccc(Nc2nc(N)nc(CSc3nnnn3-c3ccccc3)n2)cc1	ERa coact inh 62[fluorescence artefact?], ERa SRC1 pot 219[fluorescence artefact?]
COc1ccc(C2CCCN2C(=O)Nc2ccc(F)cc2)cc1OC (stereo unspecified)	none (no result: HUVEC tox IL1B, NFkB transloc inh, NFkB transloc pot)
CCOC(=O)CCCNC(=O)COC(=O)c1ccc(O)cc1	none (no result: ERa coact inh, ERa SRC1 pot, ERb SRC1 inh)
Cc1cc(NC(=O)c2cc(-c3ccccc3)on2)n(-c2ccccc2)n1	ERa SRC1 pot 528.7[fluorescence artefact?]
COc1cc(-c2nn3c(-c4ccccc4)nnc3s2)cc(OC)c1OC	none
O=C(c1ccc2c(c1)[nH]c(=S)n1c3ccccc3nc21)N1CCN(c2ncccn2)CC1	ERa coact inh 50.6[fluorescence artefact?]
COc1ccc(-c2cc(C(=O)Nc3cc(C)nn3-c3ccccc3)no2)cc1	none
Cc1cccc(C(=O)N2CCN(c3ccc([N+](=O)[O-])c(N4CCOCC4)c3)CC2)c1	none (no result: ERa coact inh, ERa SRC1 pot, ERb SRC1 inh)
COc1cc(C(=O)Nc2cccc(-c3nc4cc(C)ccc4o3)c2)cc(OC)c1OC	ERa coact inh 72.2[fluorescence artefact?], ERa SRC1 pot 252.0[fluorescence artefact?] (no result: HUVEC tox IL1B, NFkB transloc inh, NFkB transloc pot)
COC(=O)/C=c1/s/c(=C(/C#N)C(=O)N2CCCCC2)n(-c2ccccc2)c1=O	none (no result: HUVEC tox IL1B, NFkB transloc inh, NFkB transloc pot)
O=C(NCCN1CCCCCC1)C1CCC(CNS(=O)(=O)c2cccc3cccnc23)CC1 (stereo unspecified)	ERa coact inh 60[fluorescence artefact?]
Cc1ccccc1-c1nc(CS(=O)(=O)CC(=O)Nc2cc(F)ccc2F)c(C)o1	ERa SRC1 pot 743[fluorescence artefact?] (no result: HUVEC tox IL1B, NFkB transloc inh, NFkB transloc pot)
COC(=O)c1cc(OC)c(OC)cc1NC(=O)c1ccc(Br)o1	ERa coact inh 57.5
COCCCNC(=O)CS(=O)(=O)Cc1nc(-c2ccccc2C)oc1C	none (no result: ERa coact inh, ERa SRC1 pot, ERb SRC1 inh)
Cc1ccc(C)n1-c1ccc(C(=O)O)cc1	ERa coact inh 54[fluorescence artefact?]
Cc1ncsc1CCSc1n[nH]c(=O)n1-c1ccccc1	none
CCN(c1cccc(C)c1)S(=O)(=O)c1ccc2[nH]c(=O)c(=O)[nH]c2c1	none
Cc1ccnc(N/C=C(/NC(=O)c2ccccc2)C(=O)N/N=C\c2ccc(F)cc2)n1	HUVEC tox IL1B 78.3, NFkB transloc inh 56.4
Oc1c(/C=N/c2ncn[nH]2)ccc2ccccc12	NFkB transloc pot 47.4
O=C(c1cccnc1)N1CCCc2ccccc21	none
COc1ccc(C(=O)Nc2ccccc2C(=O)NC(C(=O)NCc2ccco2)C(C)C)cc1 (stereo unspecified)	ERa SRC1 pot 241.8[fluorescence artefact?]
CC1(C)Cc2c(C#N)c(SCC(=O)c3ccccc3)nc(N3CCOCC3)c2CO1	ERa SRC1 pot 246[fluorescence artefact?]
CCCCCn1c(SCC#N)nc2cc(C(=O)NC3CCCCC3)ccc2c1=O	none (no result: HUVEC tox IL1B, NFkB transloc inh, NFkB transloc pot)
O=C(COc1ccc(Cl)cc1Cl)NCc1ccco1	none
O=C(NC(=O)c1ccc(Cl)cc1)Nc1cc(N2CCCCC2)ncn1	ERa coact inh 72.1[fluorescence artefact?], ERa SRC1 pot 243.4, ERb SRC1 inh 65.4[fluorescence artefact?]
COc1ccc(S(=O)(=O)NCCc2csc(-c3cccnc3)n2)cc1	none
NS(=O)(=O)c1cc2c(cc1Cl)NC=NS2(=O)=O	ERb SRC1 inh 94[fluorescence artefact?] (no result: HUVEC tox IL1B, NFkB transloc inh, NFkB transloc pot)
Cc1noc(C)c1S(=O)(=O)NCCCN1CCN(Cc2ccccc2)CC1	none
O=S(=O)(NCc1cccs1)c1cccc2cccnc12	none
O=C(CSc1nnc2scc(-c3ccccc3)n12)Nc1nsc(-c2ccccc2)n1	ERa SRC1 pot 218[fluorescence artefact?]
Cc1ccc(Nc2nc(N)nc(CSc3nncn3C)n2)cc1	none
COc1ccccc1-n1c(SCC(=O)NC2CCCCC2)nc2c(c1=O)SCC2	ERa SRC1 pot 697
COc1ccc(C(=O)Nc2ccc(Cl)cc2C(=O)NCCN2CCOCC2)cc1	none
COc1ccc2nc(-c3ccc(N)cc3)[nH]c2c1	none
Cc1ccc2nc(-c3cccc(-c4nc5ccc(C)cc5o4)n3)oc2c1	ERa SRC1 pot 248.2[fluorescence artefact?] (no result: HUVEC tox IL1B, NFkB transloc inh, NFkB transloc pot)
COc1ccccc1N1CSC2=C(C#N)C(c3ccc(SC)cc3)CC(=O)N2C1 (stereo unspecified)	ERa coact inh 63.7[fluorescence artefact?], ERb SRC1 inh 61.1[fluorescence artefact?]
COc1ccc(-c2nn(C)c(=O)c3ccccc23)cc1NC(=O)Cn1nc(-c2ccccc2)c2ccccc2c1=O	ERa SRC1 pot 290.4[fluorescence artefact?]
O=C(COC(=O)c1cc(=O)[nH]c2ccccc12)NC(=O)NC1CCCCC1	none
CCn1c(SCC(=O)Nc2ccc3c(c2)c2ccccc2n3CC)nnc1-c1cnccn1	ERa coact inh 74 (no result: HUVEC tox IL1B, NFkB transloc inh, NFkB transloc pot)
O=S(=O)(Nc1ccc(-n2cccc2)cc1)c1ccccc1	none (no result: ERa coact inh, ERa SRC1 pot, ERb SRC1 inh)
CCn1c2ccccc2c2cc(NC(=O)CSc3nnc(-c4ccc(OC)cc4)n3N)ccc21	ERa coact inh 68
CCOC(=O)c1ccc(NC(=O)CCc2nc(-c3cccc(C)c3)no2)cc1	HUVEC tox IL1B 87, NFkB transloc inh 99
O=C(CN1C(=O)c2ccccc2C1=O)N1CCN(c2nnc(-c3ccccc3)c3ccccc23)CC1	ERa SRC1 pot 220
CCOc1ccc(N2CSC3=C(C#N)C(c4ccco4)CC(=O)N3C2)cc1 (stereo unspecified)	ERa coact inh 50.8, ERb SRC1 inh 51.8
COc1ccc(N(CC(=O)Nc2cc(C)ccc2C)S(=O)(=O)c2c(C)nn(C)c2C)cc1	none (no result: HUVEC tox IL1B, NFkB transloc inh, NFkB transloc pot)
O=C(O)CSc1nnc(CNc2cccc(C(F)(F)F)c2)n1Cc1ccco1	none
Cc1csc(NC(=O)C2COc3ccccc3O2)n1 (stereo unspecified)	none
C/C=C(\C)c1nnc(NC(=O)c2ccco2)s1	none
CCOC(=O)Cc1c(C)nc2c(-c3ccc(Cl)cc3)c(C)[nH]n2c1=O	ERa SRC1 pot 248[fluorescence artefact?]
CCOC(=O)c1c(N)sc(=S)c2c1CCC2	ERa coact inh 55[fluorescence artefact?], ERb SRC1 inh 70
COc1ccc2cc(CN(CCc3ccccc3)Cc3nnnn3Cc3ccco3)c(=O)[nH]c2c1	NFkB transloc pot 168.4 (no result: NFkB transloc inh)
Cc1cc(Br)cc(C)c1NC(=S)NC(=O)CC(C)C	none (no result: ERa coact inh, ERa SRC1 pot, ERb SRC1 inh)
COc1ccccc1C1C(C(C)=O)=C(C)N=c2s/c(=C\c3cc(OC)c(OC)c(OC)c3)c(=O)n21 (stereo unspecified)	HUVEC tox IL1B 84, NFkB transloc inh 98
COc1ccc(-c2nc3ccccc3o2)cc1NC(=O)c1ccc(Br)o1	ERa SRC1 pot 257.4[fluorescence artefact?]
CCOC(=O)c1sc2nc(CSc3nc4ccccc4n3CC)[nH]c(=O)c2c1C	ERa coact inh 54[fluorescence artefact?]
O=C(CCCCCn1c(=S)[nH]c2cc3c(cc2c1=O)OCO3)N1CCN(C(=O)c2ccco2)CC1	ERa SRC1 pot 210.8[fluorescence artefact?]
CCc1ccccc1NS(=O)(=O)c1ccc2[nH]cc(C(=O)NCC3CCCO3)c(=O)c2c1 (stereo unspecified)	ERa coact inh 65
CCN(CC)S(=O)(=O)c1cc(C(=O)Oc2ccccc2OC)ccc1OC	none
N#C/C(=C/c1ccc(N2CCCCCC2)o1)c1ccc(F)cc1	NFkB transloc inh 44.2
O=C(Nc1nc(-c2ccccc2)c(-c2ccccc2)o1)c1ccc(F)cc1	none (no result: ERa coact inh, ERa SRC1 pot, ERb SRC1 inh)
Cn1nc(SCC(=O)O)sc1=S	ERa coact inh 69.9[fluorescence artefact?]
CCOC(=O)c1c(C)oc2ccc(NS(=O)(=O)c3ccc4c5c(cccc35)C(=O)N4)cc12	ERa coact inh 67[fluorescence artefact?], ERb SRC1 inh 65[fluorescence artefact?]
Cc1ccc(-c2csc3nnc(SCC(=O)Nc4nsc(-c5ccccc5)n4)n23)cc1	none

Bioassay records as filed in PubChem.
